For six compounds, growth results are on record in PubChem BioAssay (NCI).

This is part of a sample that, as a whole, favours compounds with a hit. Of some 83,000 tested, about 20% had one in any assay.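 Single-concentration screen, 48 h exposure, 96-well plates. Endpoint: percent growth. Below 10 = active.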 A number with no mark means an inactive call. Calls of active or inactive are those of the source.

Holding throughout (test): NCI-60 one-dose screen, 48 h (100 = growth as untreated, 0 = no growth, -100 = all killed)
Experiment [1] has as its system NCI-H23 lung. Particulars: 10 µM unless noted.
Experiment [2] concerns HOP-62 NSCLC. Particulars: 10 µM unless noted.
The subject of experiment [3] is NCI-H460 lung. Particulars: 10 µM unless noted.
The test system of experiment [4] is A549/ATCC NSCLC. The settings on record: 10 µM unless noted.
For experiment [5], the system named is K-562 leukemia. Particulars: 10 µM unless noted.
Experiment [6] concerns RXF 393 renal. Particulars: 10 µM unless noted.
The test system of experiment [7] is SF-295 CNS. Particulars: 10 µM unless noted.
Experiment [8] relates to U251 CNS. The settings on record: 10 µM unless noted.
In experiment [9] the test system is LOX IMVI melanoma. Particulars: 10 µM unless noted.
For experiment [10], the system named is SK-MEL-28 melanoma. The settings on record: 10 µM unless noted.
Experiment [11] has as its system UO-31 renal. Particulars: 10 µM unless noted.
The test system of experiment [12] is A498 renal. The settings on record: 10 µM unless noted.
For experiment [13], the system named is HL-60(TB) leukemia. The settings on record: 10 µM unless noted.
The subject of experiment [14] is SR leukemia. Particulars: 10 µM.
Experiment [15] deals with OVCAR-4 ovarian. The settings on record: 10 µM unless noted.
Experiment [16] concerns BT-549 breast. Particulars: 10 µM.
Experiment [17] concerns HCC-2998 colon. Particulars: 10 µM unless noted.
Experiment [18] has as its system UACC-257 melanoma. The settings on record: 10 µM unless noted.
In experiment [19] the test system is SK-MEL-2 melanoma. Particulars: 10 µM unless noted.
The subject of experiment [20] is TK-10 renal. The settings on record: 10 µM unless noted.

Take `CC(C)(C)[Si](C)(C)OC1[C@@H](O[Si](C)(C)C(C)(C)C)[C@@H](CNC(=O)NC(=O)CF)O[C@H]1n1cnc2c(NC(=O)Nc3ccccc3)ncnc21` (stereo partly drawn): the growth is 64.7% in experiment [1]; 87.1% in experiment [2]; 4.01% (active) in [3]; 26.2% in experiment [4]; 37.7% in [5]; 65.8% in [6]. Moreover, the growth is 79.5% in experiment [7]; 56.6% in experiment [8]; 12.2% in [9]; 93.2% in experiment [10]; 77.5% in [11]; 70.2% in [12]. Moreover, the growth is 17.3% in experiment [13]; -22.6% (active) in experiment [14]; 63.8% in experiment [15]; 68.9% in experiment [16]; 46.3% in [17].

With `COc1cc(C2CC(=O)Nc3nc(N)[se]c32)c(OC)c2c1OCO2` (stereo not drawn), the growth in experiment [1] was 99.7%; in [2], 32.7%; in [3], 23.9%; in experiment [4], 58.9%; in experiment [7] it was 6.71% (active); in experiment [18] it was 116%. The growth is 48% in experiment [8]; 104% in experiment [9]; 104% in experiment [10]; 101% in experiment [19]; 86.8% in experiment [11]; 109% in experiment [20]. Moreover, the growth in experiment [12] was 102%; in [13], 84.4%; in [14] it was 107%; in experiment [15], 96.3%; in experiment [16] it was 101%; in experiment [17] it was 121%.

Regarding `Cn1cnnc1[S-].[Au+].c1ccc([PH+](c2ccccc2)c2ccccc2)cc1`, the growth in experiment [1] is 15.8%; in experiment [2], 25.1%; in experiment [3], 58.5%; in experiment [4], 78.8%; in [5], 1.84% (active); in experiment [6], -78.6% (active). In addition, the growth in experiment [7] is 78.8%; in experiment [18] it was 22.9%; in [8], -43.1% (active); in [9] it was -48.6% (active); in experiment [10], 10.5%; in [19], 0.754% (active). Besides, the growth was 48.5% in experiment [11]; -44.5% (active) in experiment [20]; 64.7% in experiment [12]; -12.7% (active) in experiment [13]; 4.41% (active) in [14]; 38.9% in experiment [15]. Moreover, the growth in experiment [16] was 36.8%; in experiment [17], 48.3%.

Consider `CCCCOC(=O)c1ccccc1C(=O)O.CCCCOC(=O)c1ccccc1C(=O)O.[Cu+2]`, for which the growth was 107% in experiment [1]; 127% in experiment [2]; 109% in experiment [3]; 103% in [4]; 96.2% in experiment [5]; 116% in experiment [6]. Further, the growth in experiment [18] was 110%; in [9], 89.4%; in experiment [19], 117%; in experiment [11], 96.5%; in experiment [20] it was 107%; in experiment [12], 105%. The growth in experiment [13] is 89.6%; in [14], 92.7%; in experiment [15], 101%; in experiment [16], 105%; in experiment [17], 104%.

As to `CO[C@@H]1[C@H](OC(=O)NC(=O)CCl)CC[C@]2(CO2)[C@H]1[C@@]1(C)O[C@@H]1CC=C(C)C`, the growth in experiment [2] was 64.4%; in [3], 23.5%; in experiment [4], 59.1%; in [5], 47.2%; in [6], 68.2%; in experiment [7], 75.1%. Further, the growth was 44.3% in experiment [18]; 5.86% (active) in experiment [8]; 22.8% in [9]; 82.3% in [19]; 52.6% in [11]; 92.6% in [20]. For the same compound, the growth in experiment [12] was 103%; in [13] it was 49.1%; in experiment [14], 21.5%; in experiment [15], 47.8%; in experiment [16], 61.2%; in experiment [17] it was 80.9%.

As to `O=[N+]([O-])c1ccc(F)c([N+](=O)[O-])c1F`, the growth in [2] is 106%; in [3], 106%; in experiment [4], 96%; in experiment [5], 11.1%; in experiment [6] it was 109%; in [7] it was 104%. Also, the growth in [18] is 103%; in [8] it was 101%; in experiment [9], 102%; in experiment [10], 116%; in experiment [19], 93.7%; in experiment [11], 78.3%. Also, the growth in experiment [20] was 99.9%; in experiment [12], 93.7%; in [13] it was 92.2%; in experiment [14], 8.94% (active); in experiment [15], 116%; in [17] it was 105%.
